Records with an inconclusive call do not appear. Calls of active or inactive are those of the source. Calls come from the whole dose curve; as a rule, active = well fitted curve in the direction sought with a large enough effect; inconclusive = small, poorly fitted or top-dose-only effect, or another doubt; inactive = no such curve, though single readings can be large; an effect the other way counts as inactive or inconclusive.
Assays:
[1] = P-glycoprotein substrates identified in KB-8-5-11 adenocarcinoma cell line, qHTS therapeutic library screen (AID 1346987); note: nearly all actives have a fitted effect of over 65% in size
Procedure, shortened: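 KB-8-5-11: colchicine-selected sub-line of KB-3-1 over-expressing P-gp; assay medium lacked colchicine. 72 h drug exposure at 37 degree C, CellTiter-Glo.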

[2] = qHTS of pediatric cancer cell lines to identify multiple opportunities for drug repurposing: Primary screen for TC32 cells (AID 1347089); note: nearly all actives have a fitted effect of over 60% in size
Procedure, shortened: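 A viability screen of TC32 cells was run over 48 h, with primary MIPE doses spanning 0.78 nM–46 µM and NPC doses 0.59 nM–46 µM. ATP luminescence (CellTiter-Glo) served as the read-out.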

[3] = qHTS of pediatric cancer cell lines to identify multiple opportunities for drug repurposing: Primary screen for SJ-GBM2 cells (AID 1347091)
Procedure, shortened: (§1)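 Viability measured as metabolically active cells via CellTiter-Glo luminescence following 48 hours of compound exposure, 11-point dilutions in confirmatory testing. 500-1,000 cells/well plated 5 hours before dosing; controls were DMSO and 2.3 µM bortezomib.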

[4] = qHTS of pediatric cancer cell lines to identify multiple opportunities for drug repurposing: Primary screen for BT-37 cells (AID 1347094)
Procedure, shortened: (§2)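 Readout: CellTiter-Glo luminescence, 48 h treatment. Controls DMSO (neutral) and bortezomib 2.3 µM final (positive). Potency and efficacy taken from primary-screen concentration-response curves.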

[5] = qHTS of pediatric cancer cell lines to identify multiple opportunities for drug repurposing: Primary screen for SK-N-SH cells (AID 1347098); note: nearly all actives have a fitted effect of over 65% in size
Procedure, shortened: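 Cells (500-1,000/well) rested 5 h, then received compounds for 48 h; metabolically active cells were measured by CellTiter-Glo luminescence. Final concentrations spanned up to 46 µM (MIPE, 11-point) or 0.59 nM-46 µM (NPC, 8-point) in primary screens, 11-point in follow-ups.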

[6] = NS1 protein of Zika virus - qHTS assay to identify small molecule inhibitors in human HEK 293 cells (AID 1347053); note: nearly all actives have a fitted effect of over 55% in size
Procedure, shortened: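 Inhibition of NS1 expression was scored in HEK 293 cells given compound 1 h ahead of MR766 virus (MOI = 0.5). Following 24 h at 37 C, two anti-NS1 antibodies generated a TR-FRET signal, scaled between uninfected and infected controls.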

[7] = qHTS of pediatric cancer cell lines to identify multiple opportunities for drug repurposing: Primary screen for DAOY cells (AID 1347090); note: nearly all actives have a fitted effect of over 55% in size
Procedure, shortened: as §1

[8] = qHTS of pediatric cancer cell lines to identify multiple opportunities for drug repurposing: Primary screen for A673 cells (AID 1347092); note: nearly all actives have a fitted effect of over 45% in size
Procedure, shortened: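 Titration-based qHTS on A673 cells: MIPE compounds spanned 11 points (0.78 nM to 46 µM final), NPC compounds 8 points (0.59 nM to 46 µM final). Viability after 48 h was measured by ATP luminescence.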

[9] = qHTS of pediatric cancer cell lines to identify multiple opportunities for drug repurposing: Primary screen for SK-N-MC cells (AID 1347093)
Procedure, shortened: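 Metabolically active cells were quantified by ATP-dependent luminescence (CellTiter-Glo, 15 min at room temperature) following 48 h treatment. Cells had been plated at 500-1,000 per well and settled for 5 h beforehand.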

[10] = qHTS of pediatric cancer cell lines to identify multiple opportunities for drug repurposing: Primary screen for U-2 OS cells (AID 1347096); note: nearly all actives have a fitted effect of over 50% in size
Procedure, shortened: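 Viability after 48 h compound treatment at 37C, 500-1,000 cells/well, read as ATP luminescence with CellTiter-Glo. Primary screens used 11-point (MIPE, 0.78 nM-46 µM) or 8-point (NPC, 0.59 nM-46 µM) final concentrations; follow-up screens used 11-point dilutions.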

[11] = qHTS of pediatric cancer cell lines to identify multiple opportunities for drug repurposing: Primary screen for Saos-2 cells (AID 1347097); note: nearly all actives have a fitted effect of over 40% in size
Procedure, shortened: as §2

[12] = qHTS of pediatric cancer cell lines to identify multiple opportunities for drug repurposing: Primary screen for NB-EBc1 cells (AID 1347095)
Procedure, shortened: as §2

Measured: Potency
Potency is the fitted concentration of half-maximal effect.

CC(=O)Nc1cccc(-n2c(=O)n(C3CC3)c(=O)c3c(Nc4ccc(I)cc4F)n(C)c(=O)c(C)c32)c1
inactive: [1] | [2] | [3] | [4]
active: [5] 3.41 µM

C[C@@H]1[C@H](O)[C@@H](C)C=CC=CC=CC=CC=CC=CC=C[C@H](O[C@@H]2O[C@H](C)[C@H](O)[C@H](N)[C@@H]2O)C[C@@H]2O[C@](O)(C[C@@H](O)C[C@@H](O)[C@H](O)CC[C@@H](O)C[C@@H](O)CC(=O)O[C@H]1C)C[C@H](O)[C@@H]2C(=O)O
active: [2] 2.94 µM | [8] 0.148 µM | [9] 0.118 µM
inactive: [6] | [7] | [3] | [10] | [11]

Cc1cccc(-c2[nH]c(C(C)(C)C)nc2-c2ccc3c(c2)OCO3)n1
active: [1] 10.3 µM | [2] 8.29 µM | [3] 4.69 µM | [9] 2.96 µM | [11] 0.418 µM | [5] 30.4 µM

C[C@@H]1O[C@@H](O[C@H]2CC[C@@]3(C)[C@H](CC[C@@H]4[C@H]3C[C@@H](O)[C@]3(C)[C@@H](C5=CC(=O)OC5)CC[C@]43O)C2)C[C@H](O)[C@@H]1O[C@H]1C[C@H](O)[C@H](O[C@H]2C[C@H](O)[C@@H](O)[C@@H](C)O2)[C@H](C)O1 (stereo in doubt)
active: [6] 0.136 µM | [2] 0.38 µM | [7] 0.27 µM | [3] 0.121 µM | [9] 0.108 µM | [4] 0.112 µM | [12] 0.303 µM | [10] 0.34 µM | [11] 0.679 µM | [5] 0.555 µM

C=CC(=O)Nc1cccc(Sc2nc(Nc3ccc(N4CCN(C)CC4)cc3)ncc2Cl)c1
active: [1] 23.1 µM | [7] 2.35 µM | [9] 2.64 µM | [12] 9.35 µM | [5] 27.1 µM

CCNC(=O)Nc1ccc(Oc2ncnc(N)c2C=NOC)cc1Cl
active: [3] 5.26 µM | [9] 4.69 µM | [12] 2.64 µM
not listed: [1] | [8] | [11]
inactive: all other assays above

CCc1cc(-c2n[nH]c(C)c2-c2ccc3c(c2)OCCO3)c(O)cc1O
active: [1] 9.35 µM | [3] 6.62 µM | [8] 7.43 µM | [9] 10.5 µM | [12] 4.69 µM | [10] 11.8 µM | [11] 14.8 µM | [5] 9.61 µM

COc1ccc(CCC(=O)Nc2nc3ccc(Cl)cc3s2)cc1OC
inactive: [1] | [2] | [3] | [12] | [10]
active: [5] 9.61 µM

COc1cc2c(cc1OC)CC(=O)N(CCCN(C)C[C@H]1Cc3cc(OC)c(OC)cc31)CC2
inactive: [1] | [2] | [10] | [11]
active: [9] 14.8 µM

Cc1ccc(C2=Nc3ccc(Cl)cc3OC2)cc1
active: [3] 23.5 µM | [8] 18.7 µM | [5] 2.15 µM
inactive: [1] | [10]

CC(C)(OCc1nn(Cc2ccccc2)c2ccccc12)C(=O)O
active: [9] 26.4 µM | [12] 11.8 µM | [5] 30.4 µM
not listed: [6] | [7] | [8]
inactive: all other assays above

COc1cc(N2CCN(C)CC2)ccc1Nc1nc(N)c(C(=O)c2c(Cl)cccc2Cl)s1
inactive: [6] | [2] | [7] | [3] | [10] | [11]
active: [8] 18.7 µM

O=C(O)Cc1cccc(OCCCN(Cc2cccc(C(F)(F)F)c2Cl)CC(c2ccccc2)c2ccccc2)c1
inactive: [6] | [2] | [10] | [11]
active: [7] 14.8 µM | [3] 23.5 µM | [8] 23.5 µM | [9] 6.62 µM | [4] 27.3 µM | [12] 23.5 µM | [5] 19.2 µM

CCC(=C(CC)c1ccc(O)cc1)c1ccc(O)cc1
inactive: [1] | [2] | [10]
active: [9] 4.18 µM | [4] 21.7 µM | [12] 5.9 µM | [5] 7.64 µM

CNC1[C@H](O)C(O[C@@H]2C(O)C(O[C@H]3O[C@H]([C@@H](C)NC)CC[C@H]3N)[C@@H](N)C[C@H]2N)OC[C@]1(C)O (some centres undefined)
not listed: [1] | [4]
inactive: all other assays above

CN(C)CCOc1ccc(-c2nc(-c3ccc4c(c3)CCC4=NO)c(-c3ccncc3)[nH]2)cc1
active: [3] 23.5 µM | [8] 18.7 µM | [4] 30.6 µM | [11] 23.5 µM
inactive: [1] | [2] | [12]

CC[C@H](C)n1cc(C)c2c(C(=O)NCc3c(C)cc(C)[nH]c3=O)cc(-c3ccc(N4CCNCC4)nc3)cc21
active: [8] 1.48 µM | [9] 0.59 µM | [4] 19.3 µM | [11] 18.7 µM
inactive: [6] | [2] | [3] | [12] | [10]

Fc1ccc(CNc2ncnc3ccc(F)cc23)cc1
inactive: [6] | [3] | [10]
active: [9] 16.6 µM

O=[N+]([O-])c1ccc(Nc2ccccc2-c2ccccc2)c2nonc12
active: [9] 29.6 µM
inactive: [6] | [2] | [10] | [5]

O=c1[nH]nc(OCCCc2ccc(Cl)cc2)c(NCc2cccnc2)c1Br
inactive: [6] | [5]
active: [3] 23.5 µM | [8] 9.35 µM | [4] 21.7 µM | [10] 23.5 µM | [11] 26.4 µM

Nc1ccn([C@@H]2O[C@H](CO)[C@@H](O)[C@H]2O)c(=O)n1
inactive: [6] | [10] | [5]
active: [2] 0.0294 µM | [8] 0.0235 µM | [4] 0.0077 µM | [12] 33.2 µM

COc1cc2nc(-c3cc(F)ccc3O)nc(N[C@@H]3CNC[C@@H]3C(C)(C)O)c2cc1OC
active: [6] 9.35 µM | [3] 23.5 µM | [8] 7.43 µM | [4] 27.3 µM | [11] 9.35 µM | [5] 30.4 µM

Cc1ccc2c(c1)C(=O)[C@]1(O)CCN(c3ccccc3)C1=N2
active: [9] 20.9 µM | [12] 7.43 µM
inactive: [6] | [2] | [10] | [11]

Cc1cccc(Nc2nc(N[C@@H]3CCCC[C@H]3N)ncc2C(N)=O)c1
inactive: [2] | [12]
active: [6] 23.5 µM | [8] 18.7 µM | [9] 6.62 µM | [4] 27.3 µM | [11] 8.33 µM | [5] 27.1 µM

C[C@@]1(C(=O)Nc2ccc(F)nc2)CCCN1c1nc(Nc2cc(C3CC3)[nH]n2)c2cccn2n1
active: [2] 0.165 µM | [3] 0.187 µM | [8] 0.0935 µM | [9] 0.001 µM | [12] 0.0264 µM | [11] 1.05 µM
inactive: [6] | [10]

Cc1cn([C@@H]2C[C@@H](O)[C@H](CO)O2)c(=O)[nH]c1=O
not listed: [1] | [4] | [8] | [9]
inactive: all other assays above

CN(C)S(=O)(=O)c1ccc2c(c1)C(=Cc1cc3c([nH]1)CCCC3)C(=O)N2
inactive: [6] | [2] | [10]

CN1CCc2c(n(Cc3ccc(C(=O)NO)cc3)c3ccccc23)C1
active: [3] 16.6 µM | [8] 14.8 µM | [9] 9.35 µM | [12] 16.6 µM
inactive: [6] | [2] | [10] | [11]

Cc1nc(NC(=O)N2CCC[C@@H]2C(N)=O)sc1-c1csc(C(C)(C)C)n1
active: [7] 14.8 µM | [3] 4.18 µM | [8] 2.96 µM | [9] 0.235 µM | [12] 4.69 µM | [11] 11.8 µM | [5] 15.2 µM
inactive: [6]

C[C@]12CCC3=C4CCC(=O)C=C4CC[C@@H]3[C@H]1CC[C@@]2(O)CC#N
not listed: [1] | [7] | [9]
inactive: all other assays above

CCC(=C(c1ccc(O)cc1)c1ccc(OCCNC)cc1)c1ccccc1
active: [8] 37.2 µM | [11] 18.7 µM | [5] 34.1 µM
inactive: [6] | [2]

Cc1nn(Cc2ccccc2Cl)c(C)c1CN(C)CC(O)COc1ccc(Cl)cc1 (centres undefined)
active: [3] 20.9 µM | [9] 1.87 µM
inactive: [6] | [2] | [10] | [11]

C=C1[C@H](n2cnc3c(=O)[nH]c(N)nc32)C[C@H](O)[C@H]1CO
inactive: [6] | [10] | [5]
active: [3] 0.0235 µM | [9] 0.0187 µM | [4] 21.7 µM | [12] 2.09 µM

CN(C(Cc1ccc(OS(=O)(=O)c2cccc3cnccc23)cc1)C(=O)N1CCN(c2ccccc2)CC1)S(=O)(=O)c1cccc2cnccc12 (centres undefined)
active: [8] 18.7 µM | [9] 0.418 µM
inactive: [6] | [4]

C[C@@H]1[C@H](C)CC[C@]2(C(=O)O)CC[C@]3(C)C(=CC[C@@H]4[C@@]5(C)CC[C@H](O)C(C)(C)[C@H]5CC[C@]43C)[C@@H]12
active: [2] 19 µM | [9] 0.429 µM | [12] 13.6 µM | [11] 9.59 µM | [5] 17.5 µM
inactive: [6] | [4] | [10]

Source: PubChem BioAssay (NCATS)
